Screening data as filed in PubChem.
IMPase cell inh – membrane-permeable compound that blocks inositol monophosphatase | P97697 | inhibition (IP1 accumulation), % at 46.1 µM | 120,000 tested, under 10 active | CHO-M1 cells, IP1 accumulation, HTRF TR-FRET ratio | AID 901; active = well fitted curve in the direction sought with a large enough effect in the signal ratio, not every such curve was filed as active; inconclusive = small, poorly fitted or top-dose-only effect, or a change in a side signal; inactive = no such curve, though single readings can be large or run the other way; the % refers to the signal ratio;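 note: cells stimulated with carbachol in lithium chloride buffer; plate controls were DMSO basal wells for no effect and reference inhibitor wells for full effect; higher means more IMPase inhibition seen as more IP1 and lower FRET ratio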
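The IP-One HTRF competitive assay in carbachol-stimulated CHO-M1 cells quantifies cellular IP1. Compounds spanned up to 46 uM final, and activity is expressed as AC50 from concentration-response fits of the ratio and donor data.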
HPGD inh – inhibitors of human 15-hydroxyprostaglandin dehydrogenase (HPGD); P15428; purified HPGD, NADH fluorescence kinetic, PGE2 substrate; Potency, µM, inactives show at the highest dose activity change, negative = inhibition, usual class: inhibitors; 150,000 compounds, 4.3% hits; AID 894; active = well fitted inhibition curve with a large enough effect, not every such curve was filed as active; inconclusive = small, poorly fitted or top-dose-only effect, or another doubt; inactive = no such curve, though single readings can be large or run the other way; note: potency is the fitted concentration of half-maximal effect
Target sequence (P15428 whole entry, looked up): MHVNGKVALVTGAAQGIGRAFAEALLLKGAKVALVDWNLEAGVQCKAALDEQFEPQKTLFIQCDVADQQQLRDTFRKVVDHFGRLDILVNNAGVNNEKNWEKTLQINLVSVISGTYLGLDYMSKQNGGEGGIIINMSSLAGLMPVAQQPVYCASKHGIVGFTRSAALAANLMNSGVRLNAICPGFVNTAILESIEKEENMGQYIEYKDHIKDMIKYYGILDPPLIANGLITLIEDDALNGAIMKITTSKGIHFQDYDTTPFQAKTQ
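NADH formation kinetics: reaction with 30 uM PGE2 and 1 mM NAD+ (final), 20 nM enzyme, Tris-HCl pH 8 with Tween 20, after 15 min compound preincubation at room temperature. Fluorescence change, last versus first of five reads.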
ALDH1A1 inh – blocks purified human ALDH1A1 activity; P00352; Purified ALDH1A1, NADH fluorescence, propionaldehyde substrate; Potency, µM (highest dose often 75.3 µM), for the others: at the highest dose activity, negative = inhibition, actives largely listed as inhibitors; 220,000 compounds, 7.3% hits; AID 1030; active = well fitted inhibition curve with a large enough effect, not every such curve was filed as active; inconclusive = small, poorly fitted or top-dose-only effect, or another doubt; inactive = no such curve, though single readings can be large or run the other way;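 note: potency is the fitted concentration of half-maximal effect; plate controls were no enzyme wells and a reference inhibitor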
Target sequence (P00352 whole entry, looked up): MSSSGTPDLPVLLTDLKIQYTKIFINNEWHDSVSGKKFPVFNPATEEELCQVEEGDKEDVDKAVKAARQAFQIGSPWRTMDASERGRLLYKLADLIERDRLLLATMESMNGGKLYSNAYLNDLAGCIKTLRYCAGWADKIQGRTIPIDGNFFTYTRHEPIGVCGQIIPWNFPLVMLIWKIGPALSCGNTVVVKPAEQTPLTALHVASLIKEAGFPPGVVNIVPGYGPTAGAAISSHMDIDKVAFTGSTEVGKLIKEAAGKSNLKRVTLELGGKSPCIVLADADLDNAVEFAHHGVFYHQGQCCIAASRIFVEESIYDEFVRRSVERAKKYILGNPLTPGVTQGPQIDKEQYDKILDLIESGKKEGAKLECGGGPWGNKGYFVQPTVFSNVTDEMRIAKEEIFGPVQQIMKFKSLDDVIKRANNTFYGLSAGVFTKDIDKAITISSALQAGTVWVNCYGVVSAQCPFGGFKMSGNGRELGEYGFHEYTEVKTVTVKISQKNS
NPSR antag – antagonists of human neuropeptide S receptor cAMP signaling; AID 1461; Q6W5P4; Potency, µM (series often up to 38.3 µM), inactives show at the highest dose activity change, negative = inhibition, hits mostly inhibitors; 220,000 compounds, 1% hits; CHO-NPSR cells, cAMP TR-FRET, antagonist mode; note: potency is the fitted concentration of half-maximal effect; nearly all actives have a fitted effect of over 50% in size
IMPase Li inh – cell-permeable IMPase inhibitors with lithium potentiation | 210,000 compounds, 0.35% hits | Potency, µM (highest dose often 59.4 µM), without a hit: top-dose activity, negative = IMPase inhibition, usual class: inhibitors | CHO-M1 cells, IP1 TR-FRET (IP-One), carbachol + lithium;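 note: IP1 builds up when IMPase is blocked and the TR-FRET signal falls; potency is the fitted concentration of half-maximal effect; plate controls were basal vehicle for no effect and high inhibitor control for full effect; nearly all actives have a fitted effect of over 50% in size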
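IP1 accumulation measured by competitive TR-FRET in lysed CHO-M1 cells after 30 min compound exposure at 37C, with a small lithium addition to potentiate weak responses. Hill-equation AC50 from ratio and donor-channel data.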
PNC inhibitor – inhibitors of perinucleolar compartment assembly. PC3M PTB-GFP, PNC prevalence imaging, 16 h; hits give low values. 140,000 compounds, 3.1% hits. activity change (PNC), negative = inhibition, % at 10 µM. AID 2417;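 active = readout at or below -70, meaning at least 70% loss of cells showing the perinucleolar compartment, a nuclear body marking cancer cells; inconclusive = readout between -30 and a set limit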;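 note: plate controls were DMSO wells for no effect and camptothecin positive control wells for full effect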
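Compounds are pinned in duplicate onto adhered PC3M cells stably expressing GFP-tagged PTB and incubated 16 h at 37 C. Cells are then fixed, nuclei stained with Hoechst, and PNC-positive cells counted.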
* hit, by the source's call; u = inconclusive; x = not tested or not shown; [ ] = another dose, or the depositor's remark. An excerpt weighted towards active compounds, which were near 11% of everything screened. Unless noted, calls come from the whole dose curve; as a rule, active = well fitted curve in the direction sought with a large enough effect; inconclusive = small, poorly fitted or top-dose-only effect, or another doubt; inactive = no such curve, though single readings can be large; an effect the other way counts as inactive or inconclusive. Unless noted, % is set by controls: 0 for no effect and ±100 for the full control effect.

SMILES | IMPase cell inh | HPGD inh | ALDH1A1 inh | NPSR antag | IMPase Li inh | PNC inhibitor
CCN(CC)S(=O)(=O)c1ccc(C(=O)N2CCc3ccccc32)cc1 | x | x | 5µM* | -12% | 14% | x
C=CCn1c(SCC(=O)C23CC4CC(CC(C4)C2)C3)nc(O)cc1=O | x | x | u | 33% | x | x
COC(=O)C(C)(C)ONC(=O)Nc1ccccc1Br | x | -8% | -1% | 13% | -4% | -10
O=C(COC(=O)CCC(=O)c1ccc2c(c1)OCCO2)NCc1ccc2c(c1)OCO2 | 2 | -11% | u | 1%[46.1 µM] | -15%[38.3 µM] | 29
O=C(CCc1nnc(CCCCc2ccccc2)o1)NCCN1CCOC1=O | x | x | 0.11µM* | 15% | 6% | x
CCOC(=O)Cc1csc(-n2sc3ccccc3c2=O)n1 | u | 1.4µM* | 3.5µM* | -3%[46.1 µM] | 7.9µM* | 8
O=C(NCCCN1CCN(CCCNC(=O)c2ccc3c(c2)OCO3)CC1)c1ccc2c(c1)OCO2 | 11 | -18% | u | -3%[46.1 µM] | 38%[38.3 µM] | -3
Cc1cc(SCC(=O)N/N=C/c2ccc(O)c(O)c2)c(C)cc1Br | 3 | 2.8µM* | 5% | -3%[46.1 µM] | 14%[38.3 µM] | 31
OCCC1CN(Cc2cccn2-c2ncccn2)CCN1Cc1ccc(F)cc1 (stereo not drawn) | x | x | x | 30% | x | x
CCN(CC)CCNC(=O)c1cc(Sc2nnc(C)s2)nc2ccccc12 | x | 1.3µM* | 9% | 14% | 4% | -22
O=C(COC(=O)c1ccc([N+](=O)[O-])s1)NC(c1ccccc1)c1ccccc1 | x | -20% | 22µM* | -4% | 1% | -116*
CCNC(=O)COc1ccc(Br)cc1Cl | -8 | -22% | 7% | 5%[46.1 µM] | 22%[38.3 µM] | -23
Cc1cc(C(=O)CSc2nnnn2-c2ccc(O)cc2)c(C)n1C | x | x | 16µM* | -8% | 7% | x
COC(=O)COc1cccc(NC(=O)c2ccccc2)c1 | 6 | x | 2% | 0%[46.1 µM] | x | 36
COc1c(Br)cc([N+](=O)[O-])c(OC)c1C(=O)NC(=O)Nc1c(Cl)cccc1Cl | x | x | 1% | 40% | x | x
Cc1nn(CC(=O)Nc2cccnc2)c(=O)c2ccccc12 | x | x | 5% | 4% | 6% | x
Cc1ccc(-c2nsc(SCC(=O)NCC3CCCO3)n2)cc1 (stereo not drawn) | x | x | 5% | -10% | -1% | x
Cc1ccc(NCCC(=O)c2ccccc2)cc1Cl | x | x | 3.2µM* | -41% | 0% | x
CCC(C)c1ccc(NC(=O)c2cccs2)cc1 (stereo not drawn) | 2 | -19% | -12% | -8%[46.1 µM] | 7%[38.3 µM] | 13
O=C(Nc1ccc(Cl)cc1)N1CCCN(Cc2ccccc2F)C1 | 2 | 13µM* | -7% | -4%[46.1 µM] | -6%[38.3 µM] | -10
O=C(CSc1nnnn1C1CCCCC1)NCc1ccc2c(c1)OCO2 | 8 | -2% | 14µM* | -3%[46.1 µM] | -5%[38.3 µM] | 15
CCN(CC)S(=O)(=O)c1cccc(NC(=O)c2ccccc2Br)c1 | x | x | 11µM* | -17% | 1% | x
CC1CCCCC12NC(=S)N(c1ccccc1)N2 (stereo not drawn) | x | x | 14µM* | -2% | x | x
CCN(CC)S(=O)(=O)c1ccc(Nc2nc3ccccc3n3nnnc23)cc1 | -19 | -30% | -8% | u | 18%[38.3 µM] | -19
CC(C)(C)NC(=O)CN(C(=O)CN1C(=O)C(=O)c2ccccc21)C(C)(C)C | x | x | 0.13µM* | 19% | -8% | x
SMILES | IMPase cell inh | HPGD inh | ALDH1A1 inh | NPSR antag | IMPase Li inh | PNC inhibitor
c1ccc2c(c1)Sc1ccccc1-n1cnnc1-2 | u | -24% | 30% | -14%[46.1 µM] | 1% | 27
O=S(=O)(Nc1cccnc1)c1ccc(C2CCCCC2)cc1 | 7 | -4% | 6% | -10%[46.1 µM] | 35%[38.3 µM] | 36
CCn1c(CSc2ncccn2)nnc1SCC(=O)N1CCc2ccccc21 | u | -14% | 20µM* | -4%[46.1 µM] | 9%[38.3 µM] | u
CCOc1cc(/C=N/Nc2nc(N3CCCC3)nc(N3CCCC3)n2)ccc1O | 12 | -21% | 1% | 13µM* | 20% | u
O=S(=O)(NCCSc1ccc(Cl)cc1)c1ccc2c(c1)OCCO2 | 3 | -16% | 14µM* | -12%[46.1 µM] | 2%[38.3 µM] | -4
Cc1ccc(C)c(-c2cc(C(=O)Nc3sc(C)c(C)c3C(N)=O)c3ccccc3n2)c1 | 8 | -21% | -7% | u | 24%[38.3 µM] | 2
OC(COCC1COc2ccccc2O1)CN1CCCCC1 (stereo not drawn) | 10 | 2% | 17% | 25% | 8% | u
COc1ccccc1C(=O)NCc1ccccc1 | 7 | 11µM* | 12% | -1% | 10% | -114*
COc1ccc(CN2CCn3ncc(C(=O)Nc4ccccc4)c3C2=O)cc1 | 8 | -9% | -12% | -22%[46.1 µM] | -1%[38.3 µM] | 5
COc1ccc(OC)c(NC(=O)NC2(C(F)(F)F)Oc3ccccc3O2)c1 | 7 | -6% | 7.1µM* | -2%[46.1 µM] | 15%[38.3 µM] | 32
COc1cc2[nH]c(=S)n(Cc3ccco3)c(=O)c2cc1OC | -3 | -12% | 0.79µM* | -21%[46.1 µM] | 20%[38.3 µM] | -11
CC(OC(=O)CNC(=O)c1ccc2c(c1)OCO2)C(=O)NCCC1=CCCCC1 (stereo not drawn) | 11 | 18µM* | 3% | -5%[7.67 µM] | 3%[38.3 µM] | u
CCC(=O)NC(c1cccs1)c1ccc2cccnc2c1O (stereo not drawn) | x | x | -11% | u | 20% | x
CCS(=O)(=O)Nc1ccc(C(=O)c2ccccc2)cc1 | -2 | 0.28µM* | -10% | -2%[46.1 µM] | -3% | -23
Cc1ccsc1C1C(C#N)=C(N)N(N(C)C)C2=C1C(=O)CCC2 (stereo not drawn) | x | x | 14µM* | -8% | 3% | x
CCOC(=O)CC(=O)Nc1ccc(C(=O)OCC)cc1 | 10 | -12% | -5% | -3%[46.1 µM] | 14%[38.3 µM] | 2
O=C(Nc1cccc(S(=O)(=O)N2CCOCC2)c1)c1cc2c(s1)CCC2 | 1 | -9% | 3.2µM* | -16%[46.1 µM] | 22%[38.3 µM] | u
CCCCN(CCCC)S(=O)(=O)c1ccc(NC(=O)CN2CCOCC2)cc1 | -7 | -17% | 13µM* | -12%[46.1 µM] | 23%[38.3 µM] | -8
Cc1cc(N2CCC(C(=O)N3CCN(c4cccc(C)c4C)CC3)CC2)n2ncnc2n1 | 10 | -23% | 4µM* | -4%[46.1 µM] | 6%[38.3 µM] | 26
